The results in this text go back to PubChem BioAssay (Tox21).

Assay [1] in a line: Nuclear factor erythroid 2-related factor 2/antioxidant responsive element (Nrf2/ARE) small molecule agonists: qHTS cell viability counter screen in human keratinocytes (AID 1919968; active means well fitted curve in the direction sought with a large enough effect in the repeat runs; an effect the other way counts as inactive or inconclusive; further: nearly all actives have a fitted effect of over 55% in size). The gist of the method:
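Viability counter-screen: KeratinoSens reporter cells, DMSO-delivered compounds, 23 h at 37 C, CellTiter-Fluor fluorescence.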

Assay [2] in a line: Nuclear factor erythroid 2-related factor 2/antioxidant responsive element (Nrf2/ARE) small molecule agonists: luciferase reporter gene qHTS assay in human keratinocytes (AID 1919969). Further: nearly all actives have a fitted effect of over 35% in size. A general note: In a reporter assay the amount or activity of a reporter protein is the signal.
The target in assay [3] is Gonadotropin-releasing hormone receptor (Homo sapiens) (UniProt P30968). Kind of assay: Human gonadotropin-releasing hormone receptor (GnRHR) small molecule agonists, calcium flux assay in GnRHR-HEK293 cells (AID 1920063). Further: nearly all actives have a fitted effect of over 35% in size. The gist of the method:
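Tox21-format agonist screen using human GnRHR-expressing HEK293 cells and a fluorescent calcium dye; kinetic 3-min fluorescence reading after compound addition, 15-point concentration series run in triplicate.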
A general note: Calcium flux is commonly read through the fluorescence of an indicator in the cells.

The target in assay [4] is KiSS-1 receptor (Homo sapiens) (UniProt Q969F8). Kind of assay: Human kisspeptin (KISS1R) small molecule agonists, calcium flux assay in KISS1R-HEK293 cells (AID 1920064; active means well fitted curve in the direction sought with a large enough effect in the repeat runs; an effect the other way counts as inactive or inconclusive). The method, boiled down:
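Intracellular calcium mobilization in KISS1R-HEK293 cells was recorded by fluorescence (Ex/Em 480/540) for 3 min following compound addition to cells pre-loaded 1 h with calcium dye.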

Assay [5] is described as follows: G protein-coupled receptor (GPCR) small molecule agonists, calcium flux assay: HEK293 wild type cell line counter screen (AID 1920065). The method, boiled down: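 In this agonist-mode screen, ATP is the positive control and DMSO the vehicle. Cells grow 18 h before a 1 h dye incubation at 37 C; signal is taken at Ex/Em 480/540 over 3 min.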
The nature of assay [6]: p53 small molecule agonists, cell-based qHTS assay with human liver microsomes (AID 1963577).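 Further: p53 response element beta-lactamase reporter cells with liver microsomes plus NADPH.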 The method, boiled down:
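16 h, 37 C exposure of p53RE-bla cells to compounds with human liver microsomes and NADPH (0.5 mg/mL final each); detection via LiveBLAzer mixture, 2 h dark at room temperature.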

Assay [7] in a line: p53 small molecule agonists, cell-based qHTS assay with rat liver microsomes (AID 1963578). The gist of the method:
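With rat liver microsomes and NADPH present (0.5 mg/mL final each), p53RE-bla cells are treated with compound for 16 h at 37 C. LiveBLAzer detection mixture is then applied for 2 h at room temperature in the dark.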
Background: qHTS replaces the single test concentration by a dilution series.

The nature of assay [8]: p53 small molecule agonists, cell-based qHTS assay with human liver microsomes: qHTS cell viability counter screen (AID 1963579). Further: nearly all actives have a fitted effect of over 45% in size. The gist of the method:
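In this multiplexed counter screen, the reporter plates were subsequently treated with CellTiter-Glo so that cell viability, reflected by luminescence, could be recorded for p53RE-bla cells dosed 16 h with compounds under microsomal activation (HLM and NADPH).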

Assay [9] can be described thus: p53 small molecule agonists, cell-based qHTS assay with rat liver microsomes: qHTS cell viability counter screen (AID 1963580). Further: nearly all actives have a fitted effect of over 45% in size. The method, boiled down: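 Viability is assessed in parallel with the p53 reporter read: HCT-116 p53RE-bla cells receive compounds plus rat microsomes and NADPH (0.5 mg/mL final apiece), incubate 16 h at 37 C, and then CellTiter-Glo luminescence is recorded.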

Assay [10] in a line: p53 small molecule agonists, cell-based qHTS assay: qHTS cell viability counter screen (AID 1963581). Further: nearly all actives have a fitted effect of over 45% in size. The method, boiled down: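 Compounds are pinned onto HCT-116 p53RE-bla cells and left 16 h at 37 C. Following the reporter FRET read, ATP is quantified by CellTiter-Glo luminescence after 30 min at room temperature.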
Assay [11] in a line: p53 small molecule agonists, cell-based qHTS assay (AID 1963582; active means well fitted activation curve with a large enough effect in the signal ratio in the repeat runs, not every such curve was filed as active; the % refers to the signal ratio). The gist of the method:
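Agonist activity was scored from beta-lactamase FRET fluorescence in p53RE-bla cells treated 16 h at 37 C with compounds in DMSO, substrate incubation being 2 h at room temperature.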

Assay [12] concerns the target 5-hydroxytryptamine receptor 2A (Homo sapiens) (UniProt P28223). Kind of assay: 5-hydroxytryptamine receptor 2A (HTR2A) small molecule antagonists, cell-based qHTS assay (AID 1963586). Further: nearly all actives have a fitted effect of over 45% in size. Further: potency means the concentration at half of the fitted maximal effect. The method, boiled down: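 Antagonist-mode intracellular calcium assay: DOI (4 nM) added after 5 min compound pre-incubation at room temperature to dye-loaded HTR2A-CHO cells. Fluorescence followed for 3 min, sampled every second.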

Assay [13] has as its target Muscarinic acetylcholine receptor M1 (Homo sapiens) (UniProt P11229). As to the kind of experiment: Cholinergic receptor muscarinic 1 (CHRM1) small molecule antagonists, cell-based qHTS assay (AID 1963588). Further: nearly all actives have a fitted effect of over 40% in size. Further: potency means the concentration at half of the fitted maximal effect. The method, boiled down:
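CHRM1-CHO calcium-flux assay, antagonist mode. Cells were seeded 18 h, dye-loaded 1 h at 37 C and given compound for 5 min at RT, then acetylcholine was added at 50nM. FDSS fluorescence was read 3 min; 15 concentrations, three runs.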

Assay [14] shares this target. As to the kind of experiment: Cholinergic receptor muscarinic 1 (CHRM1) small molecule agonists, cell-based qHTS assay (AID 1963589). Further: nearly all actives have a fitted effect of over 35% in size. The gist of the method:
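Stable CHRM1-CHO cells (human receptor) were incubated 18 h, dye-loaded for 1 h at 37 C and exposed to test compounds for agonist activity, with calcium-dependent fluorescence followed kinetically.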

The nature of assay [15]: cAMP Responsive Elements (CRE) small molecule agonists, cell-based qHTS assay (AID 1963590). The method, boiled down:
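FRET-based beta-lactamase readout (LiveBLAzer B/G, 2 h RT) quantified CRE activation in HEK 293T CRE-bla cells after 3 h treatment with DMSO-dissolved compounds.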

The nature of assay [16]: cAMP Responsive Elements (CRE) small molecule antagonists, cell-based qHTS assay (AID 1963591; active means well fitted inhibition curve with a large enough effect in the signal ratio in the repeat runs, not every such curve was filed as active; the % refers to the signal ratio). The method, boiled down:
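qHTS in CRE-bla HEK 293T cells: compound in DMSO, then 0.25 uM NKH477 (final), 3 h at 37 °C/5% CO2; beta-lactamase FRET read-out after 2 h substrate incubation.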

For assay [17], the target named is D(2) dopamine receptor (Homo sapiens) (UniProt P14416). As to the kind of experiment: Dopamine D2 receptor (DRD2) small molecule agonists, cell-based qHTS assay (AID 1963594). Further: nearly all actives have a fitted effect of over 35% in size. Further: potency means the concentration at half of the fitted maximal effect. The method, boiled down:
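HEK293 cells stably expressing human DRD2, pre-treated with PDE inhibitor Ro20-1724 (0.1 mM final) and compound 10 min at room temperature, then stimulated with NKH477 (200nM […]) for 30 min. cAMP read by HTRF (665/620 nm).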

The target is the same in assay [18]. As to the kind of experiment: Dopamine D2 receptor (DRD2) small molecule antagonists, cell-based qHTS assay (AID 1963595; active means well fitted inhibition curve with a large enough effect in the signal ratio in the repeat runs, with a control signal flat; the % refers to the signal ratio). The method, boiled down: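 Cells were plated and grown for 24 h at 37 °C. Ro20-1724 (0.1 mM final) went in first, then compound for 10 min. NKH477 (200 nM) with quinpirole (12 nM) followed for 30 min at RT, then HTRF detection reagents for 1 h.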

Assay [19] deals with 5-hydroxytryptamine receptor 2A (Homo sapiens) (UniProt P28223). Kind of assay: 5-hydroxytryptamine receptor 2A (HTR2A) small molecule agonists, cell-based qHTS assay (AID 1963587). Further: nearly all actives have a fitted effect of over 30% in size. Further: potency means the concentration at half of the fitted maximal effect. The method, boiled down:
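CHO cells stably expressing human HTR2A, plated 18 h, loaded with calcium dye 1 h at 37 C. Agonist mode: compounds added and intracellular calcium fluorescence recorded kinetically for 2 min at 1 sec intervals.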

Assay [20] concerns the target Beta-2 adrenergic receptor (Homo sapiens) (UniProt P07550). As to the kind of experiment: Adrenergic beta2 receptor (ADRB2) small molecule antagonists, cell-based qHTS assay (AID 1963592). Further: series mostly up to about 92 µM; nearly all actives have a fitted effect of over 50% in size. The gist of the method: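 Cells (CHO, stable ADRB2 overexpression) incubated 18-20hr at 37C; compounds added from DMSO; agonist mix (1nM isoproterenol, 100uM IBMX, 25uM Ro-20-1724) added; 0.5hr RT; d2-cAMP and anti-cAMP-cryptate added; 1hr RT; 665/615 nm read.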

SMILES strings stand for the structures. Unmarked numbers belong to inactive results. Records with an inconclusive call do not appear. Active and inactive are the calls of the source. Unless noted, the call rests on the fitted dose curve.

Chain of KiSS-1 receptor (Homo sapiens) (Q969F8 whole entry, looked up): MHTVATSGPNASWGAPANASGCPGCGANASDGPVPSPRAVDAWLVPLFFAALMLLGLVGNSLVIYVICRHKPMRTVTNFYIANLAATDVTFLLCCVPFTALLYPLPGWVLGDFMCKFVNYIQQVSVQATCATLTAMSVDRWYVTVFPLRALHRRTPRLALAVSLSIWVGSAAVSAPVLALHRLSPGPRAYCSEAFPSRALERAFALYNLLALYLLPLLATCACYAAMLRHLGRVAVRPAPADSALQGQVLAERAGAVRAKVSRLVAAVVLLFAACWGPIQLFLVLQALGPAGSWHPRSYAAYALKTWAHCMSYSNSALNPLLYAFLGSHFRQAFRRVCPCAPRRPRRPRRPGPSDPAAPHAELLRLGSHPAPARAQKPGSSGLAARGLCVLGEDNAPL
Chain of 5-hydroxytryptamine receptor 2A (Homo sapiens) (P28223 whole entry, looked up): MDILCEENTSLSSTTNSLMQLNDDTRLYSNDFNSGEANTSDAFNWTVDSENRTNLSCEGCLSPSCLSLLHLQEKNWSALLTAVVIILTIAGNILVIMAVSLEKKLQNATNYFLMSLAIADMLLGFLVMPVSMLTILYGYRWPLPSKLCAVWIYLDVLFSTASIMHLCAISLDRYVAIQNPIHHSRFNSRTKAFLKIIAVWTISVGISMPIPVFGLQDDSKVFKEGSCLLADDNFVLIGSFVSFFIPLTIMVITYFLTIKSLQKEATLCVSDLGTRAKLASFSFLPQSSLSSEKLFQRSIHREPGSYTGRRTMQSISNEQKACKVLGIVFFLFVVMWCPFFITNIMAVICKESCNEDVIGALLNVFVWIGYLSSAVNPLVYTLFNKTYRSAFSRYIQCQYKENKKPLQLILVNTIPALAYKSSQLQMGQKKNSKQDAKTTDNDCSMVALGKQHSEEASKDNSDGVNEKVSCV
Chain of D(2) dopamine receptor (Homo sapiens) (P14416 whole entry, looked up): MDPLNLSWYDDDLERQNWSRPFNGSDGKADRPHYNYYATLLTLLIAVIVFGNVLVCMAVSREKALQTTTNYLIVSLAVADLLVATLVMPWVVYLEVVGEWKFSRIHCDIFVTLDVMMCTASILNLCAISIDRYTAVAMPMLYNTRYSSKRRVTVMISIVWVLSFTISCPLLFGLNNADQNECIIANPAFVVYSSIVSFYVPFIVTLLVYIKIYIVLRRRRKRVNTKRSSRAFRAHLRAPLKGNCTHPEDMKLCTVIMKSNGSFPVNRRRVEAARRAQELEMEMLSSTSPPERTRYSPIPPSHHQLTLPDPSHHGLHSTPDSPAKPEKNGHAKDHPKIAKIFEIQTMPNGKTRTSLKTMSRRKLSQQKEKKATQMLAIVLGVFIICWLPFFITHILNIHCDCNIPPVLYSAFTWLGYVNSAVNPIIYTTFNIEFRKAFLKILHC
Chain of Beta-2 adrenergic receptor (Homo sapiens) (P07550 whole entry, looked up): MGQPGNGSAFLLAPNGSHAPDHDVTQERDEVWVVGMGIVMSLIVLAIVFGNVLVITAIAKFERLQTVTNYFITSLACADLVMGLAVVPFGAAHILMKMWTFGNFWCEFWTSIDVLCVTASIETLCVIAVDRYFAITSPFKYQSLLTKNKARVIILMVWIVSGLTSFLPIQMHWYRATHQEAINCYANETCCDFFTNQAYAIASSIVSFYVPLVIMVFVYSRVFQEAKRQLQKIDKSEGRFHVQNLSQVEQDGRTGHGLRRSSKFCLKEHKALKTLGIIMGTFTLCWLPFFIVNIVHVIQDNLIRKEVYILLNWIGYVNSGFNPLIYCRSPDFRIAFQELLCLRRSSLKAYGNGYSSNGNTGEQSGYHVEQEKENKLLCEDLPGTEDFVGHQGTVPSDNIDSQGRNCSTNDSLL
Chain of Gonadotropin-releasing hormone receptor (Homo sapiens) (P30968 whole entry, looked up): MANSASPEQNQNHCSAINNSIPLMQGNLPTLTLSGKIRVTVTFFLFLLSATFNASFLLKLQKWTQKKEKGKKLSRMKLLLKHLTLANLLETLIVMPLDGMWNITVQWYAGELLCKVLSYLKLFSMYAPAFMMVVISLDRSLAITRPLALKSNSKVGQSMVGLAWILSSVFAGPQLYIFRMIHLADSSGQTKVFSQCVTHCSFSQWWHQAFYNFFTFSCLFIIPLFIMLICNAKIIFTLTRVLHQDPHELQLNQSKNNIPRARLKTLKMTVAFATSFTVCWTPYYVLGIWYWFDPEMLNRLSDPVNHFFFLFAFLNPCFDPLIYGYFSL
Chain of Muscarinic acetylcholine receptor M1 (Homo sapiens) (P11229 whole entry, looked up): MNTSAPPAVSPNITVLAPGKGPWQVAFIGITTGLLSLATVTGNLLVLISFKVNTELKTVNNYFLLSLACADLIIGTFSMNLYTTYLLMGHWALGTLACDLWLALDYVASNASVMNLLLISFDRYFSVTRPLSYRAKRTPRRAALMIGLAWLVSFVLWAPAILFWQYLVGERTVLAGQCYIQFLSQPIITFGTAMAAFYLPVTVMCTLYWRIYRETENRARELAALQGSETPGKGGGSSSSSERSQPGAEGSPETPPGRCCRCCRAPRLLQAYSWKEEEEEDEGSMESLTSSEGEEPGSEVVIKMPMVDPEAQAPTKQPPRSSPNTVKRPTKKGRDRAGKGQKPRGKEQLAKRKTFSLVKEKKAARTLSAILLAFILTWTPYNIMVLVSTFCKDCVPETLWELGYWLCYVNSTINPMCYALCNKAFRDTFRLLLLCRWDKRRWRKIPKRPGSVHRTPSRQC

For the compound `COc1cc(C[C@@H](C)N)c(OC)cc1Br`, the Potency result in assay [1], in assay [2], in [3], in assay [4], in assay [5] and in assay [6] was “inactive” each time. Further, the Potency result in assay [7], in assay [8], in [9], in assay [10], in assay [11] and in [12] was “inactive” in each case. The Potency entry in assay [14], in assay [15], in assay [16] and in assay [18] was “inactive” in each case. The Potency in assay [13] was 17.2 µM (active); in assay [17] it was 3.96 µM (active).

Consider `CCC(=O)C(CCN(C)C)(c1ccccc1)c1ccccc1`, for which the Potency entry in assay [1], in assay [2], in [3], in assay [4], in assay [5] and in assay [6] was “inactive” throughout. Further, the Potency result in assay [7], in [8], in [9], in assay [10], in [11] and in assay [19] was “inactive” throughout. Moreover, the Potency result in [14], in assay [20], in assay [17] and in assay [18] was “inactive” each time. Further, the Potency in assay [12] is 16.3 µM (active); in assay [13], 11.6 µM (active).

For `N#CCCSCCC#N`, the Potency result in assay [1], in [2], in [3], in assay [4], in [5] and in assay [6] was “inactive” each time. Moreover, the Potency result in assay [7], in assay [8], in [9], in [10], in assay [11] and in assay [12] was “inactive” throughout. In addition, the Potency entry in [19], in assay [14], in assay [15], in assay [20], in [17] and in assay [18] was “inactive” in each case.

`Cn1c(CCCC(=O)O)nc2cc(N(CCCl)CCCl)ccc21`: the Potency result in assay [1], in assay [2], in assay [3], in [4], in assay [5] and in [6] was “inactive” in each case. Besides, the Potency result in assay [7], in assay [8], in assay [9], in assay [10], in assay [11] and in [12] was “inactive” each time. Moreover, the Potency result in [19], in assay [13], in assay [14], in assay [15], in [20] and in [17] was “inactive” in each case.

Regarding `CCOC(=O)C(Cl)C(C)=O` (stereo not given), the Potency result in assay [1], in assay [2], in [3], in assay [4], in assay [5] and in assay [6] was “inactive” each time. The Potency result in assay [7], in [8], in assay [9], in assay [10], in assay [11] and in assay [12] was “inactive” in each case. Further, the Potency entry in assay [14], in [15], in [16], in assay [20], in [17] and in assay [18] was “inactive” each time. In addition, the Potency in assay [13] was 4.26 µM (active).

`CCCCc1ccc(O)cc1`: the Potency result in [1], in assay [2], in assay [3], in [4], in assay [5] and in [6] was “inactive” each time. The Potency entry in assay [7], in assay [8], in assay [9], in assay [10], in [11] and in assay [12] was “inactive” each time. Besides, the Potency entry in assay [19], in assay [20], in assay [17] and in assay [18] was “inactive” each time.

Turning to `N[C@@H]1C[C@H]1c1ccccc1`, the Potency entry in assay [1], in assay [2], in assay [3], in [4], in assay [5] and in assay [6] was “inactive” in each case. The Potency result in assay [7], in assay [8], in assay [9], in [10], in assay [11] and in assay [12] was “inactive” throughout. In addition, the Potency result in assay [13], in assay [14], in assay [15], in [20] and in assay [17] was “inactive” each time. The Potency in assay [19] is 8.49 µM (active).
